Bioassay records as filed in PubChem BioAssay.
Compounds with a hit are over-represented: about 22% of the library has one in this group of screens.
CHX counter: counter-screen for Shiga toxin inhibitors: cycloheximide protein synthesis inhibition; cell reporter, cycloheximide protein synthesis inhibition counterscreen; max response, %; hit rate 12% among 300,000; AID 2314; in the data active = max response mostly above about 13%, no sharp cut-off; inactive = mostly below about 14%; also: read at 38.3 µM for the half of the compounds with a filed dose; 0% is about no effect
Shiga toxin inh: Shiga toxin inhibition | Vero cells, Shiga toxin protein synthesis inhibition reporter | inhibition, % at 38.7 µM | hit rate 9.2% among 290,000; in the data active = inhibition mostly above about 28%, no sharp cut-off; inactive = mostly below about 43%; also: 0% is about no effect
Pf growth 96h: P. falciparum growth inhibition at 96 hour, primary screen for plastid delayed-death inhibitors. P. falciparum luciferase reporter growth, 96 h. Potency, µM (top dose mostly 28.7 µM), for the others: at the top dose activity change, negative = inhibition, actives largely listed as inhibitors. hit rate 6.9% among 320,000. AID 504834; also: potency is read from the fitted curve at half-maximal effect; % is scaled to controls: 0 for no effect and ±100 for the full control effect
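Two parasite generations (96 h, 37 C, 5% CO2) of compound exposure in infected erythrocytes (0.05% parasitemia, 2% hematocrit). Luciferase-reporter P. falciparum; decreased luminescence indicates inhibited growth, aimed at apicoplast-acting delayed death.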
Pf growth 48h: inhibits P. falciparum growth in the first generation, 48 h. P. falciparum luciferase growth in erythrocytes, 48 h. Potency, µM (series often up to 28.7 µM), for inactives: at the top dose activity change, negative = inhibition, hits mostly inhibitors. hit rate 5.9% among 310,000. AID 504832; also: potency is read from the fitted curve at half-maximal effect; % is scaled to controls: 0 for no effect and ±100 for the full control effect
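In quantitative HTS format, infected erythrocytes bearing luciferase-reporter parasites were treated for a single generation at 37 C. Luminescence after adding detection reagent served as the growth measure.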
LmPK inh: LmPK (Leishmania mexicana) enzyme inhibition; Q27686; purified LmPK, Kinase-Glo ATP luminescence, 1 h; Potency, µM (series often up to 57.5 µM), for inactives: at the top dose activity change, negative = inhibition, actives largely listed as inhibitors; hit rate 0.37% among 290,000; AID 1721; also: potency is read from the fitted curve at half-maximal effect; % is scaled to controls: 0 for no effect and ±100 for the full control effect
Target sequence (Q27686 whole entry, looked up): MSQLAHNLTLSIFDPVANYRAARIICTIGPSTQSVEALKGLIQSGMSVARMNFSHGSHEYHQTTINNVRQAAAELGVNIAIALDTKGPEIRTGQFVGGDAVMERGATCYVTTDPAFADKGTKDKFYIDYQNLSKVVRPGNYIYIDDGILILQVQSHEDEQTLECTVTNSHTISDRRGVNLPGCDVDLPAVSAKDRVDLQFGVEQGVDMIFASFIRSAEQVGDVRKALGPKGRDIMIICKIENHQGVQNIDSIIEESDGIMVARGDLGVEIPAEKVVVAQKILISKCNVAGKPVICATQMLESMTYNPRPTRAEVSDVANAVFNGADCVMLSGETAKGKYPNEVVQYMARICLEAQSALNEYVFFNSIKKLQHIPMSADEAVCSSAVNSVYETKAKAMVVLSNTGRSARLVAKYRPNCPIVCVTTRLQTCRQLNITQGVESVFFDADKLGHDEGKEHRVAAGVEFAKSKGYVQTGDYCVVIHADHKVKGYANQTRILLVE
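Screened at intermediate enzyme activity to detect both inhibitors and activators: LmPK at 0.1 nM, with a 0.5 nM enzyme column as activation reference. PEP 0.5 mM, ADP 0.1 mM; ATP detected by luminescence after 1 h.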
* hit, by the source's call; ? = inconclusive; . = no result given; [ ] = another dose, or the depositor's remark. Unless noted, calls follow the shape of the dose curve; as a rule, active = well fitted inhibition curve with a large enough effect; inconclusive = small, poorly fitted or top-dose-only effect, or another doubt; inactive = no such curve, though single readings can be large or run the other way.

SMILES	CHX counter	Shiga toxin inh	Pf growth 96h	Pf growth 48h	LmPK inh
Cc1c(OC(C(=O)O)c2ccccc2)ccc2c1oc(=O)c1ccccc12 (configuration not stated)	-1.2	-6.9	?	25.0%	2.9%
O=C(N1CCCC1)C12CCC3CC(CC(C3)C1)C2	-4.5	-12.4	9.28µM*	.	-0.8%
C=CCOc1ccc(/C(O)=C2\C(=O)C(=O)N(CCOC)C2c2cccnc2)cc1 (configuration not stated)	6.4	0.6	78.1%	3.5%	7.4%
Cc1ccc2[nH]c(C(=O)N3CCN(C(c4ccccc4)c4ccccc4)CC3)cc2c1	-2.1	-19.2	?	2.62µM*	-2.8%
O=C(CN1CCN(c2ccc(O)cc2)CC1)Nc1cc(S(=O)(=O)N2CCCCC2)ccc1Cl	0.8	-7.5	9.28µM*	-29.3%	-1.0%
Cc1cccn2cc(CNS(=O)(=O)c3ccc4ccccc4c3)nc12	-5.6	-4.7	37.8%	-0.7%	-7.3%
CC(CCN(C)C)OC(=O)c1ccc(C(C)c2ccccc2)o1 (configuration not stated)	18.4*	50.2	?	11.2%	7.0%
Cc1cc(C)n(-c2ccc(C(=O)Nc3ccc(S(=O)(=O)NCc4ccco4)cc3)cc2)n1	22.2*	29.4	29.5%	13.1µM*	-1.8%
COc1cc2c(cc1OC)CN(C(=O)/C=C/c1ccccc1[N+](=O)[O-])CC2	-3.4	4.9	?	?	7.5%
Cc1ccc(C2(C)NC(=O)N(CC(=O)Nc3cccnc3Cl)C2=O)cc1 (configuration not stated)	-6.5	-1.5	-36.7%	2.2%	-9.8%
CCCc1cc(=O)oc2cc(OCC(=O)NCCCN3CCOCC3)ccc12	0.8	-4.5	6.4%	10.5%	-2.7%
O=C(COc1ccc(F)cc1)Nc1ccccc1N1CCOCC1	.	.	?	-26.4%	.
Cc1nn(C(C)C(=O)NCCCc2ccccc2)c(=O)c2nn(-c3ccccc3)c(C)c12 (configuration not stated)	-7.2	-5.7	?	-22.5%	0.2%
Cc1ccc(C(C)(C)C)c(SCC(=O)Nc2nnc(C)s2)c1	-1.3	-5.0	-11.9%	-6.8%	0.6%
COc1ccc(N=c2oc3c(OC)cccc3cc2C(=O)NCc2ccco2)cc1OC	10.8	27.7	118.5%	?	-1.4%
COc1cc(OC)cc(C(=O)N[C@H](C(=O)Nc2nc3ccc(S(C)(=O)=O)cc3s2)C(C)C)c1	11.2	-0.9	?	4.65µM*	6.1%
CN(C(=O)NC(=O)C1=C(N2CCOCC2)/C(=C/c2ccccc2)CC1)S(C)(=O)=O	28.8*	53.0*	.	14.9%	1.3%
O=C(c1ccc2c(=O)n(Cc3ccco3)c(=S)[nH]c2c1)N1CCN(c2ccccc2)CC1	-0.7	-11.7	11.7µM*	6.6%	-0.7%
CCOc1ccc(N)c(SSc2cc(OCC)ccc2N)c1	44.9*	88.0*	?	0.0%	17.8%
O=S(=O)(NCC1(N2CCOCC2)CCCCC1)c1ccc(Cl)cc1C(F)(F)F	-5.6	-38.6	?	?	-9.2%
CO/N=C/c1ccc(Sc2ccccc2)c([N+](=O)[O-])c1	2.1	-5.9	15.4%	.	0.8%
CN(Cc1cnccn1)C(=O)C1CCC(=O)N(CCc2ccccc2)C1 (configuration not stated)	-2.9	-4.8	?	-7.3%	4.3%
COCc1cc(CN2CCCC2)c(O)c2ncccc12	17.5	-9.7	?	2.94µM*	6.2%
O=C(CSc1nnc(CNC(=O)c2ccco2)o1)Nc1ccccc1C(F)(F)F	2.5	9.1	-1.0%	11.2%	-5.1%
S=C(NCCSCc1c(Cl)cccc1Cl)Nc1ccccc1	4.3	11.7	?	?	7.7%
SMILES	CHX counter	Shiga toxin inh	Pf growth 96h	Pf growth 48h	LmPK inh
CCOC(=O)N=S(N)(=O)c1ccccc1 (configuration not stated)	9.6	-6.5	10.4µM*	2.8%	2.9%
O=C(COC(=O)C12CC3CC(CC(Br)(C3)C1)C2)Nc1ccc2[nH]c(=O)[nH]c2c1	.	.	8.0%	-2.6%	.
COc1cccc(NC(=O)CSc2nc(O)c(C)c(=O)n2-c2ccc(C)cc2)c1	0.7	-4.0	10.4µM*	-5.2%	3.3%
CCN(CC)S(=O)(=O)c1ccc(N2CCOCC2)c(NC(=O)COc2ccc(Cl)cc2)c1	-7.0	-0.7	?	?	4.9%
COc1ccc(C(=O)C(C)OC(=O)CCN2C(=O)C3CC=CCC3C2=O)cc1 (configuration not stated)	.	.	?	-12.7%	.
Cc1ccc(-n2ncc3c(NCCCOC(C)C)ncnc32)c(C)c1	-2.5	74.7	?	?	2.0%
O=C(N/N=C/c1ccccc1O)c1cccc(C(F)(F)F)c1	16.4	47.6*	?	?	2.9%
Cc1ccc(OCC(=O)NC(=S)Nc2ccccn2)c(Br)c1	28.4*	83.5*	195.4%	132.5%	-23.6%
CCc1ccc(-n2c(=O)c3c(C)c(C(=O)N(C)C)sc3n(CC(=O)NCc3ccco3)c2=O)cc1	-3.4	41.0	?	3.8%	1.8%
C#CCOCCOCCOCCNc1nc(N2CCN(C(=O)CCCCCCCCCCNC(=O)[C@@H](CCC(=O)O)n3cc(CCCCCN)nn3)CC2)nc(N2CCN(C(=O)CCCCCCCCCCNC(=O)[C@@H](CCC(=O)O)n3cc(CCCCCN)nn3)CC2)n1	.	.	?	2.94µM*	.
COc1ccc(-c2cc3c(=O)n(CC(=O)NCCCc4ccccc4)ncn3n2)cc1	16.2*	26.3*	?	134.3%	-5.2%
O=C(/C=C/c1ccccc1Br)c1ccc2c(c1)OCO2	36.2*	112.4*	63.7%	-21.4%	-1.9%
Cc1ccc(Nc2nc(C)nc3c2oc2ccccc23)cc1	11.2*	22.3	?	?	1.1%
CCCOc1ccc(NC(=O)C2CC(=O)N/C(=N/N=C(C)/C=C/c3ccc(N(C)C)cc3)S2)cc1 (configuration not stated)	39.7*	82.2*	?	45.7%	-1.8%
Cc1ccnc(NC(=O)C2CC(=O)N(c3ccc4c(c3)OCCO4)C2)c1 (configuration not stated)	34.5*	92.4*	322.1%	295.5%	-13.5%
CCC(Sc1nc(N)c(NC(=O)c2ccc(Br)o2)c(=O)[nH]1)C(=O)O (configuration not stated)	7.9	-10.9	?	-0.3%	-6.3%
CC1CCc2sc(C(=O)OCC(=O)NCc3ccccc3)cc2C1 (configuration not stated)	0.2	-9.5	3.8%	-12.0%	4.5%
COc1cccc(NC(=O)c2ccccc2N2C(=O)C3C4C=CC(C4)C3C2=O)c1 (configuration not stated)	-1.3	3.9	?	4.6%	0.1%
Cc1ccc2c(CN3CCCc4ccccc43)cc(=O)oc2c1C	27.0*	35.9	-16.9%	?	1.2%
C#CCOCCOCCOCCNc1nc(N2CCN(C(=O)CCCCCCCCCCNC(=O)[C@H](CCCCN)n3cc(CCO)nn3)CC2)nc(N2CCN(C(=O)CCCCCCCCCCNC(=O)[C@H](CCCCN)n3cc(CCO)nn3)CC2)n1	.	.	7.38µM*	4.15µM*	.
O=C(O)/C=C/C(=O)NNc1ncnc2ccccc12	31.0*	80.7*	0.0%	39.5%	-4.0%
S=C(NCc1ccncc1)Nc1ccc(Cl)cc1	-3.1	1.2	-7.5%	-15.2%	1.4%
Cc1ccc(-c2ccc(=O)n(Cc3cccc(Br)c3)n2)cc1	7.9	23.4	?	-1.5%	-0.6%
